Measured values from the supplement of paper PMC10849652.
Of roughly 7,900 targets only a part is listed; those with a hit were picked by preference. About 0.6% of all pairs of compound and target were hits.

Tests used:
Test in all cases: log2 fold change, soluble protein after heating vs DMSO (PISA); higher = thermal stabilisation; K562 cells, 10 uM, 30 min; active = over 0.2 and 3.5 SD of the protein, either way, in both replicates (recomputed)
bafetinib = compound: Cc1ccc(NC(=O)c2ccc(CN3CC[C@H](N(C)C)C3)c(C(F)(F)F)c2)cc1Nc1nccc(-c2cncnc2)n1 [bafetinib]
Method in brief: (§1)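 For each measurement, 10 μM compound was applied for 30 min to K562 cells at 2×10^6 cells/mL. Aliquots were heated for 3 min across 48°C-58°C, pooled, and extracted in PBS with 0.5% NP-40 at 4°C; the supernatant after 21,000xg for 90 min was soluble protein. This was quantified by TMTpro 16plex LC-MS/MS with channel sums equalised, and thermal stability was reported relative to control samples from duplicates, on a log2 fold-change scale.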

[1] = compound: Cc1cccc(CC(=O)N2CCc3c2ccc(-c2cn(C)c4ncnc(N)c24)c3F)n1
Method in brief: as §1

nilotinib = compound: Cc1cn(-c2cc(NC(=O)c3ccc(C)c(Nc4nccc(-c5cccnc5)n4)c3)cc(C(F)(F)F)c2)cn1 [nilotinib]
Method in brief: as §1

[2] = compound: Cc1nc(Nc2n[nH]c3c2CN(C(=O)N[C@H](CN(C)C)c2ccccc2)C3(C)C)c2sccc2n1
Method in brief: as §1

dasatinib = compound: Cc1nc(Nc2ncc(C(=O)Nc3c(C)cccc3Cl)s2)cc(N2CCN(CCO)CC2)n1 [dasatinib]
Method in brief: as §1

[3] = compound: Cc1ncc(-c2ccnc(Nc3ccc(S(C)(=O)=O)cc3)n2)n1C(C)C
Method in brief: as §1

[4] = compound: Cn1cc(-c2ccc3c(c2)CCN3C(=O)Cc2cccc(C(F)(F)F)c2)c2c(N)ncnc21
Method in brief: as §1

[5] = compound: Cn1cc(-c2ccc3nnc(C(F)(F)c4ccc5ncccc5c4)n3n2)cn1
Method in brief: as §1

tipifarnib = compound: Cn1cncc1[C@@](N)(c1ccc(Cl)cc1)c1ccc2c(c1)c(-c1cccc(Cl)c1)cc(=O)n2C [tipifarnib]
Method in brief: as §1

mubritinib = compound: FC(F)(F)c1ccc(/C=C/c2nc(COc3ccc(CCCCn4ccnn4)cc3)co2)cc1 [mubritinib]
Method in brief: as §1

Measured: log2 fold change

SLC38A9 (UniProt Q8NBW4)
inactive: bafetinib -0.022 | [1] -0.04 | nilotinib 0.02 | [2] 0.05 | dasatinib 0.094 | [3] -0.081 | [4] -0.017 | [5] -0.034 | tipifarnib 0.038 | mubritinib 0.046

STRN (UniProt O43815)
Chain of UniProt O43815 (O43815 whole entry, looked up): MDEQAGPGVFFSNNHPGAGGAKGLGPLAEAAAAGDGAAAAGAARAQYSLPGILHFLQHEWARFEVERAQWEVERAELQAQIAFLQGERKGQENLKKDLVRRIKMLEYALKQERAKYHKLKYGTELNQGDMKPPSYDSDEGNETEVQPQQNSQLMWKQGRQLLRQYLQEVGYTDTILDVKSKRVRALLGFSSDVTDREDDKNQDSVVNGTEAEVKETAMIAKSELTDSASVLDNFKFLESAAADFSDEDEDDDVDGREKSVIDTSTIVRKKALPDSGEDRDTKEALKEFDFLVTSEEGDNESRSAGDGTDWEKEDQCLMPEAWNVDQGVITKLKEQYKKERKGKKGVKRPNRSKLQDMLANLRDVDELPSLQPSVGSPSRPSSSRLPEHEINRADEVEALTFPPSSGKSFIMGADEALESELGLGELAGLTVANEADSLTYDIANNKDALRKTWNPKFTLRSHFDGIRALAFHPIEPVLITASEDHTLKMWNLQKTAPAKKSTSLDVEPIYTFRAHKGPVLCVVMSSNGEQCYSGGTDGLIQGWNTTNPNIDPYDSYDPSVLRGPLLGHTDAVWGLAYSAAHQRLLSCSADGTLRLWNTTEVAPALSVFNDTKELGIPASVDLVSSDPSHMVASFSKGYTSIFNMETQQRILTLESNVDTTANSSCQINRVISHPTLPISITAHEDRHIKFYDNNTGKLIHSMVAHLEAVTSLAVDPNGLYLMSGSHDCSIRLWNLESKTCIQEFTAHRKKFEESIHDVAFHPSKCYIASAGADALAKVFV
inactive: bafetinib -0.016 | [1] 0.063 | nilotinib 0.014 | [2] 0.048 | dasatinib -0.068 | [3] -0.008 | [4] 0.022 | [5] -0.064 | tipifarnib 0 | mubritinib 0.021

TIMM21 (UniProt Q9BVV7)
Chain of UniProt Q9BVV7 (Q9BVV7 whole entry, looked up): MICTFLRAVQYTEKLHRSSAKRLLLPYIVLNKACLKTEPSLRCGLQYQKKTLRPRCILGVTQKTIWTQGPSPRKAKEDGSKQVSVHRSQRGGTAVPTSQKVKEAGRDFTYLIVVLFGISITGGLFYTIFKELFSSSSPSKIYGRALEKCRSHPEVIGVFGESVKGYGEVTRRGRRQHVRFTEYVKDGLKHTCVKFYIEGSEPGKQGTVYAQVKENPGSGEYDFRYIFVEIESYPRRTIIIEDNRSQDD
inactive: bafetinib -0.149 | [1] 0.058 | nilotinib -0.011 | [2] -0.014 | dasatinib 0.011 | [3] -0.003 | [4] 0.025 | [5] 0.074 | tipifarnib 0.055 | mubritinib -0.011

TFAM (UniProt Q00059)
Chain of UniProt Q00059 (Q00059 whole entry, looked up): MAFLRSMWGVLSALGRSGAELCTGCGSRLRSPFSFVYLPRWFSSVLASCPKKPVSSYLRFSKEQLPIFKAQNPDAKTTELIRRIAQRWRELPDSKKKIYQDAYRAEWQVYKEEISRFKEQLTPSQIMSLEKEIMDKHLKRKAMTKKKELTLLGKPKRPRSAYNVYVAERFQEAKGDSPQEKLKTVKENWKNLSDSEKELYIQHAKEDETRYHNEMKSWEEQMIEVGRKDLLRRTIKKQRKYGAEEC
inactive: bafetinib 0.034 | [1] 0.013 | nilotinib -0.025 | [2] 0.023 | dasatinib 0.077 | [3] 0.003 | [4] -0.048 | [5] -0.038 | tipifarnib 0.039 | mubritinib -0.068

TGFBRAP1 (UniProt Q8WUH2)
inactive: bafetinib -0.05 | nilotinib -0.122 | [2] -0.125 | dasatinib -0.153 | [3] 0.091 | [4] -0.151 | [5] -0.16 | tipifarnib 0.032 | mubritinib 0.053
active: [1] 0.482

SSB (UniProt P05455)
Chain of UniProt P05455 (P05455 whole entry, looked up): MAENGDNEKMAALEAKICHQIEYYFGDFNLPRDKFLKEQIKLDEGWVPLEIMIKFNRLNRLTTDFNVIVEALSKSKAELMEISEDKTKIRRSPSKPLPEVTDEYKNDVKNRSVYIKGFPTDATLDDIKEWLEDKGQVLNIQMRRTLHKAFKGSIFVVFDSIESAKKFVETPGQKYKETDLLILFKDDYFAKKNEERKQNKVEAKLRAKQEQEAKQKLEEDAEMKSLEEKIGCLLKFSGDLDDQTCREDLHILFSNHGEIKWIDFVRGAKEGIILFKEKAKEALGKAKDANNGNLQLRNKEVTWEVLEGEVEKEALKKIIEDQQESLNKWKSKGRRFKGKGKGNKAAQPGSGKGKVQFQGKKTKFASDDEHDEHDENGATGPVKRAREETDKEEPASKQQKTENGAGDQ
inactive: bafetinib -0.022 | [1] -0.018 | nilotinib -0.057 | [2] -0.125 | dasatinib -0.06 | [3] -0.123 | [4] -0.048 | [5] -0.02 | tipifarnib 0.051 | mubritinib -0.111

STK26 (UniProt Q9P289)
Chain of UniProt Q9P289 (Q9P289 whole entry, looked up): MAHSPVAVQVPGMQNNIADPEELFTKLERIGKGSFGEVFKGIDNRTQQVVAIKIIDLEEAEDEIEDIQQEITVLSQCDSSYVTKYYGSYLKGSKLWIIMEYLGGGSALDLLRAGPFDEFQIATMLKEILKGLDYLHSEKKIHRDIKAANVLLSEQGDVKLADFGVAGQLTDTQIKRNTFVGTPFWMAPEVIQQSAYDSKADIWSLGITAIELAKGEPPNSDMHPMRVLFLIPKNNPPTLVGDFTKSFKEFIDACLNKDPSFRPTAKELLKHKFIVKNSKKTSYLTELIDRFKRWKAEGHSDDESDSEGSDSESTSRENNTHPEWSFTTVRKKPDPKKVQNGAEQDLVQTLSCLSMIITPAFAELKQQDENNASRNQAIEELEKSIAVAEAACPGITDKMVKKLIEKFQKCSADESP
active: dasatinib -0.319
inactive: bafetinib -0.057 | [1] 0.026 | nilotinib -0.089 | [2] 0.198 | [3] -0.057 | [4] -0.058 | [5] 0.015 | tipifarnib -0.036 | mubritinib -0.036

SMAP2 (UniProt Q8WU79)
Chain of UniProt Q8WU79 (Q8WU79 whole entry, looked up): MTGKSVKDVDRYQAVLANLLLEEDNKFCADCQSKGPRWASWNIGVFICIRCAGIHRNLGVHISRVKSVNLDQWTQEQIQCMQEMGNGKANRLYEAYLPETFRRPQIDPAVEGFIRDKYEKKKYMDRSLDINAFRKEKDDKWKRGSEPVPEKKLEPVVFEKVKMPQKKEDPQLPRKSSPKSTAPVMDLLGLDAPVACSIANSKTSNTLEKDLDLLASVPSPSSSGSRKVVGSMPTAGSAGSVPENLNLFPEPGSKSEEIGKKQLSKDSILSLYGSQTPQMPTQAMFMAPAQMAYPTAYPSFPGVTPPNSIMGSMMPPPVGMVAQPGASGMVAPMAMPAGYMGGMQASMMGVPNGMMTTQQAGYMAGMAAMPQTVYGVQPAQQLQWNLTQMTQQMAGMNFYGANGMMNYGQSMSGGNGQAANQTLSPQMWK
inactive: bafetinib 0.01 | [1] -0.025 | nilotinib -0.078 | [2] -0.039 | dasatinib -0.135 | [3] 0.044 | [4] -0.022 | [5] -0.004 | tipifarnib -0.014 | mubritinib 0.018

TCOF1 isoform 4 (UniProt Q13428)
inactive: bafetinib -0.037 | [1] -0.012 | nilotinib -0.022 | [2] 0.045 | dasatinib 0.048 | [3] -0.034 | [4] -0.046 | [5] -0.014 | tipifarnib 0.022 | mubritinib 0.025

SMAP (UniProt O00193)
Chain of UniProt O00193 (O00193 whole entry, looked up): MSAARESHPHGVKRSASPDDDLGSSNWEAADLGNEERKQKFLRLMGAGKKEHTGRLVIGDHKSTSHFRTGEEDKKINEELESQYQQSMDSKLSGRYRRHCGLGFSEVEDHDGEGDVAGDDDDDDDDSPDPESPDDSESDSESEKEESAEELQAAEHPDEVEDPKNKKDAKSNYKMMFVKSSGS
inactive: bafetinib 0.043 | [1] -0.022 | nilotinib -0.004 | [2] 0.006 | dasatinib 0.033 | [3] -0.011 | [4] 0.005 | [5] -0.027 | tipifarnib -0.042 | mubritinib 0.038

TAOK3 (UniProt Q9H2K8)
inactive: bafetinib -0.066 | [1] 0.012 | nilotinib -0.05 | [2] 0.03 | dasatinib -0.048 | [3] -0.048 | [4] 0.025 | [5] -0.009 | tipifarnib -0.026 | mubritinib 0.018

TIMM10 (UniProt P62072)
Chain of UniProt P62072 (P62072 whole entry, looked up): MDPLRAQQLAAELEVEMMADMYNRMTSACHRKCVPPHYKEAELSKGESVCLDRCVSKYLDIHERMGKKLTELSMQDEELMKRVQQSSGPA
inactive: bafetinib -0.081 | [1] 0.027 | nilotinib 0.014 | [2] 0.005 | dasatinib 0.114 | [3] -0.027 | [4] -0.05 | [5] 0.153 | tipifarnib 0.048 | mubritinib -0.024

TGFBI (UniProt Q15582)
Chain of UniProt Q15582 (Q15582 whole entry, looked up): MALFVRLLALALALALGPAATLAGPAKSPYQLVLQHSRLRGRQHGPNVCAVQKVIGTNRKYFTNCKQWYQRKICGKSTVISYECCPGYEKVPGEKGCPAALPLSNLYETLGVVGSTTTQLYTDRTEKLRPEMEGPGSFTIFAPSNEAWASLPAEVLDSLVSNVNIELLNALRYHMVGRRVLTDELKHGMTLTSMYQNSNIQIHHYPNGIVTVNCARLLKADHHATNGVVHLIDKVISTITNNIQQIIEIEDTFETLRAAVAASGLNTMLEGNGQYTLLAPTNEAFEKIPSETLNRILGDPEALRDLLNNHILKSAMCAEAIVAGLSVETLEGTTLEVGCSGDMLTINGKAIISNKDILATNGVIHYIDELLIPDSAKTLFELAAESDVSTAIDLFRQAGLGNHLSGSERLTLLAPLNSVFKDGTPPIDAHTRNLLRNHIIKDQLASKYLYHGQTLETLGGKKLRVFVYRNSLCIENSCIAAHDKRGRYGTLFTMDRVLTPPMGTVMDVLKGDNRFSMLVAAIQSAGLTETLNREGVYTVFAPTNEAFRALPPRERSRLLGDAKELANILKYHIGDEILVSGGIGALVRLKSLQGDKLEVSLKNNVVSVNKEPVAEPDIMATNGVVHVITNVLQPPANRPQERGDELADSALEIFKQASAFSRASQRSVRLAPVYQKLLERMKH
inactive: bafetinib -0.241 | [1] 0.148 | nilotinib -0.099 | [2] 0.054 | dasatinib -0.04 | [3] 0.167 | [4] 0.197 | [5] 0.098 | tipifarnib -0.063 | mubritinib -0.02

SNX9 (UniProt Q9Y5X1)
Chain of UniProt Q9Y5X1 (Q9Y5X1 whole entry, looked up): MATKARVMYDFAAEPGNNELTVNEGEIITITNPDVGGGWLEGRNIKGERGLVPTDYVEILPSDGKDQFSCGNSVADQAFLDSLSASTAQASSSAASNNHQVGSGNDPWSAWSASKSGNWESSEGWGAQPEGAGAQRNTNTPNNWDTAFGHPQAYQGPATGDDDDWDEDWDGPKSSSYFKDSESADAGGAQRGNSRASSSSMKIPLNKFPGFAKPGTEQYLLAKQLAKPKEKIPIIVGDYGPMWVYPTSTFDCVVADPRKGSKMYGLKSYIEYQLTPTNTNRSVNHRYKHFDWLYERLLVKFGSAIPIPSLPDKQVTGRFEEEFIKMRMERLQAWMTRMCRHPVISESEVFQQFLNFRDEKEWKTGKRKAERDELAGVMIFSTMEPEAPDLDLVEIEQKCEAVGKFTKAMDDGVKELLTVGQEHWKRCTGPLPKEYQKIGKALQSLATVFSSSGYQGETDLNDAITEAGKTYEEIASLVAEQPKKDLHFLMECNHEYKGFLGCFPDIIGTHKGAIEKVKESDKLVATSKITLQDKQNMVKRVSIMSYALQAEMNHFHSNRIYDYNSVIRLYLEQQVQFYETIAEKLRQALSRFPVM
inactive: bafetinib -0.015 | [1] 0.03 | nilotinib -0.06 | [2] -0.064 | dasatinib -0.131 | [3] 0.006 | [4] -0.023 | [5] -0.008 | tipifarnib -0.013 | mubritinib 0.009

STAT5A (UniProt P42229)
Chain of UniProt P42229 (P42229 whole entry, looked up): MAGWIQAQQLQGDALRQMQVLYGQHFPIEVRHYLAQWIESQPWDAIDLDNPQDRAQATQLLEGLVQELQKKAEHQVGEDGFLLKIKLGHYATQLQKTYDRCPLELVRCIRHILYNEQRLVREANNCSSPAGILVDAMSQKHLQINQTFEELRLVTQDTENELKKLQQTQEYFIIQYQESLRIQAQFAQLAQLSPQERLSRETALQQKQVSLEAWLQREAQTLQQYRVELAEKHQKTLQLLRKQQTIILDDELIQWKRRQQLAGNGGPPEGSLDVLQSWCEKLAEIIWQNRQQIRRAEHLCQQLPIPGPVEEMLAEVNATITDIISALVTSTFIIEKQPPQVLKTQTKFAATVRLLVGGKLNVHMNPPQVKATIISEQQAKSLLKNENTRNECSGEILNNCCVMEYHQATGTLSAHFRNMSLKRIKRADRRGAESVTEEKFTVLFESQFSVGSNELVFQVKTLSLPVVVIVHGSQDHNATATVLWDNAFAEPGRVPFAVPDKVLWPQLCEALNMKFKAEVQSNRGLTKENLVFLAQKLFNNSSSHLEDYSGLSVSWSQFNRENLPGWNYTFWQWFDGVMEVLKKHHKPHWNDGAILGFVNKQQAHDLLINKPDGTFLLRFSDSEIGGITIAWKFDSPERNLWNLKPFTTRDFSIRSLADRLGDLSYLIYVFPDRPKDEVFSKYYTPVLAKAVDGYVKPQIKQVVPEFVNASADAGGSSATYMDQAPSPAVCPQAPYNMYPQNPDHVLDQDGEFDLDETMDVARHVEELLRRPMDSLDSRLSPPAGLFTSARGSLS
active: [2] -0.338 | mubritinib 0.371
inactive: bafetinib 0.034 | [1] 0.208 | nilotinib -0.112 | dasatinib -0.191 | [3] -0.051 | [4] 0 | [5] 0.104 | tipifarnib -0.107
